V-ATPase pHluor = regulators of yeast V-ATPase proton transport; S. cerevisiae, pHLuorin cytosolic pH fluorescence; response, % at 10 µM; 350,000 tested, 0.37% active; AID 504577; in the data active means response mostly above about 7.3%, no sharp cut-off; inactive means mostly below about 5.4%; further: actives read high
HSV replic up = increases HSV replication in cells. HSV replication augmentation in cells, fold increase. maximum fold increase. 220,000 tested, 0.005% active. AID 1956; in the data active means maximum fold increase above about 1.5; tested in PC3 cells
CR mimetic SO = lowers age-related superoxide in aged yeast cells. S. cerevisiae aged cells, superoxide DHE fluorescence; active compounds read low. superoxide response (% of plate mean), % at 10 µM. 330,000 tested, 0.18% active. AID 2690;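 active means superoxide response under a set limit, about three screen SD below normal, cut at about 65% in these data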;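 further: yeast aged for seven days with compound at 30 °C before DHE staining; 100% = average MFI of all compound-treated wells on the plate with controls excluded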
p-CIP stab down = lowers stability of the mouse p/CIP coactivator protein. AID 1984. decrease of EGFP signal, % at 10 µM. 290,000 tested, 0.01% active. F442A p/CIP-EGFP cells, EGFP fluorescence, 16 h;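 active means EGFP signal decrease of at least 30% at 10 µM or well 3 SD below plate mean, unless failing retest; inactive means the rest, including hits failing retest or dose response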
MIN6 prolif = MIN6 beta-cell proliferation induction. MIN6 cells proliferation, ATPlite luminescence, 48 h; cells starved in 0.2% serum; 100% = growth in 10% serum. proliferation, % at 10 µM. 330,000 tested, 0.29% active;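 active means compounds whose signal lies at least 3.5 SD above the mean of all wells on their plate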;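 further: 0% = DMSO-treated cells in low-serum medium and 100% = 10% serum control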
H9c2 protect = myocardial damage modulation in H9c2 cells. protection from H2O2 cell death, % at 20 µM. AID 588492. H9c2 cardiomyocytes, H2O2 injury protection, ATPLite, 2 h. 360,000 tested, 0.63% active;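 active means compounds giving at least 50% protection of heart cells from peroxide-induced death in the single-dose screen, raw or plate-pattern-corrected value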;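 further: 0% = DMSO wells with peroxide and 100% = DMSO wells without peroxide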
Numbers without * were called inactive; i = inactive; . = no result shown. Most compounds without a hit are left out; they make up all but 1.4% or so of the library.

SMILES	V-ATPase pHluor	HSV replic up	CR mimetic SO	p-CIP stab down	MIN6 prolif	H9c2 protect
CCN(CC(=O)Nc1ccc(NC(C)=O)cc1)C(=O)CN1C(=O)C2CCCCC2C1=O (configuration not stated)	-2.6	.	113.5	.	-2.6	5.2
CC(C)CCN1CCN(Cc2nc3c(s2)CCCC3)CC1CCO (configuration not stated)	0.4	i	101.5	-5.1	-1.1	0.2
C/C(=N\NC(=O)COc1ccc(C(C)(C)C)cc1)c1ccc(OC(F)F)cc1	0.9	i	87.3	-0.7	0.0	-12.0
CN(C(=O)c1sc2nc(N3CCOCC3)c3c(c2c1N)CCCC3)c1ccccc1	-3.9	i	103.7	9.5	-4.4	60.6*
CC(=O)Nc1cc(-c2cccc(NS(C)(=O)=O)c2)cn2c(-c3ccccc3)cnc12	.	.	.	.	.	9.4
CCC(=O)Nc1cccc(NC(=O)c2ccccc2Cl)c1	2.2	i	94.0	4.3	3.3	7.3
CC1Cc2ccccc2N1C(=O)CSc1nc2c(c(=O)n(C)c(=O)n2C)n1Cc1ccc(F)cc1 (configuration not stated)	2.5	i	98.1	.	-2.1	50.4*
O=C(c1ccccc1CCc1ccccc1)N1CCCC1	40.2*	.	100.3	2.6	-2.7	1.0
COc1ccc(C(=O)NC(CC(=O)O)c2cc([N+](=O)[O-])ccc2Cl)c(SC)c1 (configuration not stated)	3.3	i	103.2	-7.7	-2.3	1.0
CC(C)Oc1ccc(C(=O)NCC(=O)N2CCN(S(=O)(=O)/C=C/c3ccccc3)CC2)cc1	2.0	.	104.6	.	3.9	-8.2
N#CC(C#N)=Cc1c(N2CCN(c3ccccc3)CC2)nc2ccccn2c1=O	-4.5	.	103.2	-6.3	1.7	2.5
Cc1cc(=O)c(C(=O)O)cn1Nc1ccc(Cl)cc1	-2.5	i	102.3	-1.5	-1.4	-0.9
COc1cc(-c2cnc3c(NC=O)cc(-c4cccc(NC(C)=O)c4)cn23)cc(OC)c1OC	.	.	.	.	.	53.6*
COc1ccc(NC(=O)COC(=O)c2c3c(nc4ccccc24)CCCC3)cc1	-0.5	i	104.7	4.7	-4.2	13.9
O=C(c1ccco1)N1CCN(Cc2nc3ccc([N+](=O)[O-])cc3c(=O)n2-c2ccccc2F)CC1	-5.0	i	121.7	-2.9	1.3	54.4*
COc1cccc(Nc2nc(-c3sc(N)nc3C)cs2)c1	-1.2	i	92.2	-13.7	0.1	63.2*
Cc1ccc(NC(=O)NCc2ccccn2)c(C)c1	4.6	.	122.1	5.6	7.2	-4.5
CCOc1cc(N2CCOCC2)c(OCC)cc1NC(=O)Cn1[nH]c(=O)c2ccccc2c1=O	2.1	i	i	-3.6	1.5	79.4*
CCCCCCn1c(C)nc2c(c1=O)c1nc3ccccc3nc1n2/N=C/c1ccco1	0.2	i	98.1	-16.9	-6.0	90.5*
O=C(Nc1nc(-c2ccccn2)cs1)c1cc(S(=O)(=O)N2CCOCC2)ccc1F	12.4	.	111.0	.	-5.7	59.1*
Cc1cc(SCC(=O)c2ccc(O)c(O)c2)nc2ccccc12	5.3	i	101.2	-0.1	-3.4	51.0*
CNC(=O)CC1C(=O)N(c2ccc(OC)cc2)C(=S)N1NC(=O)c1cccc(F)c1 (configuration not stated)	2.6	i	262.3	-6.9	-2.2	11.4
COc1cccc(/C=N/NC(=O)c2oc3nc(-c4ccccc4)cc(-c4ccco4)c3c2N)c1	-2.5	i	90.3	-18.1	-0.4	56.3*
CCN1C(=O)[C@H]2[C@@H](c3ccc(-c4cccc(Cl)c4)cc3)N[C@@](C)(C(=O)OC)[C@H]2C1=O	-3.8	.	108.0	.	0.0	-1.3
CCOc1cc(N2CCOCC2)c(OCC)cc1NC(=O)c1ccccc1	-4.5	i	91.9	2.6	-0.4	0.8
SMILES	V-ATPase pHluor	HSV replic up	CR mimetic SO	p-CIP stab down	MIN6 prolif	H9c2 protect
Cc1ccc(C2=C(O)c3ccccc3C(=O)C2=O)cc1	-3.9	.	131.8	4.5	-2.3	-7.4
CCOC(=O)C1(CC2CC2)CCN(C(=O)c2cccnc2C)CC1	0.0	i	99.1	-12.1	-2.1	4.7
O=C(NCc1ccc(F)cc1)c1ccc2c(c1)S(=O)(=O)c1ccccc1C2=O	-3.3	i	104.3	.	8.1	19.8
CC(=O)Nc1cccc(-c2cc(NC=O)c3ncc(-c4cccc(C(C)=O)c4)n3c2)c1	.	.	.	.	.	71.0*
Cc1cccc(NC(=O)c2oc3ccc(S(=O)(=O)N4CCOCC4)cc3c2C)c1C	-6.3	i	70.8	-6.2	-1.9	76.2*
O=C(NCc1ccc2c(c1)OCO2)c1ccc2c(c1)OCO2	-7.0	i	96.8	-14.3	-0.4	10.8
CC(=O)NCCC(=O)Nc1cc(S(=O)(=O)N2CCOCC2)ccc1N1CCCC1	0.0	.	93.1	.	-0.7	4.5
COc1cc(Br)cc(C=Nc2cccc(C(F)(F)F)c2)c1O	1.9	i	101.0	2.8	.	53.4*
COc1ccc(S(=O)(=O)NCC(=O)O)cc1C(=O)NC1CCCCC1	2.9	i	93.9	-8.9	0.0	4.2
COC(=O)[C@@H](N)Cc1ccc(O)c(O)c1	5.0	.	110.2	.	-6.4	58.5*
COc1ccc(-c2nnc3ccc(SCC(=O)N4CCCC4)nn23)cc1	6.0	i	94.8	10.6	-1.7	1.3
CCC(=O)Nc1ccc(N2CCN(C(=O)c3cccs3)CC2)cc1	0.9	i	104.8	-4.8	-3.3	-7.5
Cc1cc(SCC(=O)c2ccc3c(c2)OCO3)nc2ccccc12	-3.7	i	110.3	-4.2	-1.3	-2.9
O=C(NC1CCCC1)C(c1ccncc1)N(C(=O)c1csnn1)c1cccc(Cl)c1 (configuration not stated)	2.6	.	117.2	-2.6	2.1	-0.7
Nc1c(C(=O)NCCc2ccccc2)sc2nc(N3CCOCC3)c3c(c12)CCCC3	-5.2	i	114.6	-13.0	-2.9	22.7
O=C(Oc1cccc2c(=O)[nH]ccc12)c1ccccc1	0.4	i	77.8	4.2	-0.4	80.5*
NC(=O)C1=C(c2ccccc2)c2ccccc2C1=O	1.9	.	.	.	.	55.1*
CCOC(=O)CCCCCC(=O)Nc1ccc2c(c1)C(=O)N([C@@H](C)CO)C[C@@H](C)[C@H](CN(C)C(=O)Nc1ccccc1)OCCCC[C@H](C)O2	0.1	.	.	.	.	12.1
CCCn1c(N)c(C(=O)COC(=O)CNC(=O)c2ccccc2OCC)c(=O)[nH]c1=O	0.5	.	85.5	.	2.0	2.0
COc1cccc(C(=O)Nc2c(C(N)=O)oc3ccccc23)c1	1.3	i	105.7	2.1	7.1	111.2*
CCOc1cc(/C=C2\SC(=N)N(c3nccs3)C2=O)ccc1OCCN1CCOCC1	-0.9	i	105.6	-11.8	-1.3	53.9*
COc1cccc(-c2cnc3c(NC=O)cc(-c4cccc(NC(C)=O)c4)cn23)c1	.	.	.	.	.	64.4*
